# ± gives the standard deviation of the averaged measurements. Over roughly 25,000 sequences, “ln(normalized median fluorescence intensity)” has its median near 8.6; the highest 2% begin near 10. Only a selection was taken, and the highest values are over-represented in it overall.
# Tested on: PfAP2-EXP AP2 domain (GST-tagged)
# Assay: gcPBM binding intensity (ln(normalized median fluorescence intensity)); higher = stronger DNA binding
# Method in brief: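 Binding intensity is defined as the maximum Masliner-normalised natural-log median intensity across replicate spots for either probe orientation. It was measured on an Agilent 4 × 180k array of primer-extended double-stranded 36-bp intergenic genomic probes and negative controls, to which GST-tagged P. falciparum DNA-binding domains made in E. coli were applied for 1 h in 1× PBS with 1% milk, 0.2 mg/ml BSA, 0.5% salmon testes DNA and 0.03% Triton X-100. Detection was by Alexa488 anti-GST antibody and scanning at 488 nm.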
row,Sequence,gcPBM binding intensity (ln)
1,AAAAAAAAAAAAAATATATATATATATATATATATA [CACACA_negctrl_site540],10.2 ± 0.2
2,ATTTAGTATTCGAAACGTACACATATATATATATAT [XGTACX_site3910],10.2 ± 0.4
3,TGAACTCACGAGCACACACACACATATATATATATA [CACACA_site8248],10.2 ± 0.34
4,GTATTTTTAAATGACACACACATATATAAATATGTA [CACACA_site6880],8.38 ± 0.31
5,TATTCCCCCAAACACACACACACACCCACATACCAC [CACACA_site2304],9.33 ± 0.23
6,ATAAAAAAATAAATTAGTACATATATATATATATAT [XGTACX_site6971],10.1 ± 0.35
7,CACAAAAAGAAACACACACACATATATATATATATA [CACACA_site999],10.2 ± 0.22
8,CAAGGAACCAGACACACACACATAAATGTATTTATA [CACACA_site6491],8.39 ± 0.48
9,AGAGAAGAAAACAAAACACACACATATATCTTAATA [CACACA_site8699],8.63 ± 0.71
10,AAATTAATATAAATATGTACATAAATAATAAAATAT [XGTACX_site6131],8.71 ± 0.5
11,AGAGGCCAGCTTTCTCTTCTAAACATGTACAAAAAT [GTGCAC_negctrl_site98],8.63 ± 0.49
12,ATATATATATATATATGTACTTATGTCATCATTAAA [XGTACX_site5316],10.3 ± 0.35
13,AAAAATGGTGTTAACACACACATATAAATAAATATA [CACACA_site6412],8.44 ± 0.35
14,GCTTCTTAGTATACTTTATAAAATATATATTAAATA [XGTACX_negctrl_site57],8.75 ± 0.47
15,TATATATATATATATACATGCATACATATACATACA [TGCATGCA_site897],10.2 ± 0.5
16,TTATATATTTTTATGTGTACTTATATATATATATAT [XGTACX_site6211],10 ± 0.13
17,ATATATGGAAAGAGTAGTACTATTATAGGGGTGTTA [XGTACX_site6785],8.95 ± 0.64
18,ATATATTTCTGTCAAGCACACATAATATTAATATAT [CACACA_site7993],8.86 ± 0.45
19,AAAATAATAAATAAATGTACATATATATATATATAT [XGTACX_site3078],10.2 ± 0.47
20,TATATACATATATATACACACATATATATATTTTAT [CACACA_site3788],8.26 ± 0.4
21,ATTCTATATTTAAATGCATGCACTTTCTATTTTTTT [TGCATGCA_site435],10.6 ± 0.52
22,TATTATATATTAAATGCATGTAAAAATAATATTAAA [TGCATGCA_site643],9.24 ± 0.44

row,Sequence,gcPBM binding intensity (ln)
1,AAAAAAAAAAAAAAAAGGGGGGGAGGGATTGAAAAA [CACACA_negctrl_site193],10.22 ± 0.042
2,CGCATGCAATGTTAATGTACATATATATATATATGT [XGTACX_site3316],9.395 ± 0.049
3,TAGAAATATATTTATTGTACATTGTATATATTATAT [XGTACX_site7584],8.35 ± 0.48
4,TTATATTATATATATGTGCACATTTTTAAACTTGGA,8.71 ± 0.27
5,TGAATATTTCTATATACACACATATATATATATATA [CACACA_site3451],10.3 ± 0.12
6,AATCTTCTTAATTGTAGTACACAATTTATAAACAAA [XGTACX_site8706],8.61 ± 0.3
7,TATAAATAAAAACACACACACATATATATATATATA [CACACA_site2319],10.1 ± 0.32
8,ATATATATATATATATGTACTTAAAAAATATATACA [XGTACX_site8952],10.2 ± 0.53
9,CTTTAAACCCTGAACACACACAAATACACCCAAAAA [CACACA_site4297],8.81 ± 0.42
10,TGTGCACGTTCTGTGACACACATTTAAATGTGCTTA [CACACA_site176],8.62 ± 0.35
11,TTTTTTAAAAATATTATCATCGTAACAAGAAATCGA [CACACA_negctrl_site1111],8.45 ± 0.4
12,TGTTTATGTATCAATTGTACAAAAAAAAAAAAAAAA [XGTACX_site1590],8.26 ± 0.46
13,TATTTTTTTTTTATATGTACATAATTTCAAATAAAT [XGTACX_site7747],8.62 ± 0.48
14,AACATTATAAGACACACACACACATATATAAATATA [CACACA_site6622],8.65 ± 0.58
15,CATAAATACATACATACACACATATATATATATATA [CACACA_site2106],10.2 ± 0.41
16,TTATAAAAGAAAAAAAAAAAAAAAAAAAAAAAAAAA [CACACA_negctrl_site1006],7.89 ± 0.43
17,CATATTAGGACAAAGTGTACATATATATATATATAT [XGTACX_site1172],10.3 ± 0.27
18,CATTTCTATATAAGCACACACGTGGAATTTTTTTTT [CACACA_site5537],8.7 ± 0.26
19,AAACATATAAACATATGTACATATAAACATATATAC [XGTACX_site5026],8.64 ± 0.33
20,AAAGGATATAGACACACACACACATATATATATATA [CACACA_site2200],10.2 ± 0.14
21,TTATACAACAAGAAAATTATAAAATGTAACATATAT [GTGCAC_negctrl_site406],8.53 ± 0.42
22,AACATATTTATGATGTGTACCTACATAATAGAATTT [XGTACX_site141],8.38 ± 0.32

row,Sequence,gcPBM binding intensity (ln)
1,ATGTATATATATATATGTACATATTTTTTATATGTA [XGTACX_site441],8.29 ± 0.25
2,AATAATAAATAAATGTGTACTTAAAAATATTATATT [XGTACX_site3005],8.44 ± 0.33
3,TTTATTATCTTATTCACACACATATATATATATATA [CACACA_site2869],10.2 ± 0.41
4,ATTCTACACAGACATACACACATATATATATATATA [CACACA_site5826],10.2 ± 0.4
5,ATATATTATATAAAGTGTACAAAAAAAATATATAAA [XGTACX_site8065],8.91 ± 0.41
6,TTAAAAAGAAAGTTCACACACATATATATGACGGAA [CACACA_site2602],8.93 ± 0.45
7,AAATTATTATGAAATGGAAAATGCATAAATTGTTTT [XGTACX_negctrl_site206],8.63 ± 0.48
8,GTTATAAATGCATATACACACATACGTACATACATA [CACACA_site7655],8.79 ± 0.23
9,CACTTAACACAAGAGTGTACACATATATATATATAT [XGTACX_site686],10.1 ± 0.53
10,AATATAAAAAGGCACACACACAAAAAAAAAAAAAAA [CACACA_site896],8.26 ± 0.49
11,TATATACATAAACACACACACACATATATATATATA [CACACA_site8707],10.2 ± 0.29
12,TTTTAAACAGGACACACACACATATAGATTTATATA [CACACA_site6560],8.69 ± 0.4
13,ATATATATATATATATGTACATACATATTGTTTGGT [XGTACX_site2284],10.3 ± 0.76
14,AATAAAATACAAAAATGTACAAATATAATATACATA [XGTACX_site279],8.34 ± 0.28
15,GTGAAATGGAAAAAAAGTACAGATTACATAAGTATT [XGTACX_site6355],8.64 ± 0.42
16,ATATATTTTATACATACACACATATATATATTTTTT [CACACA_site3940],8.66 ± 0.33
17,AAAAAAAACAGACACACACACATACAAAATATATAT [CACACA_site1449],8.73 ± 0.47
18,ATTTTGGAAATAATATGTACATATACATAATATATA [XGTACX_site4177],8.36 ± 0.29
19,ATAAAAAAAAATAGCACACATAAATATATTATATAT [CACACA_site767],8.66 ± 0.35
20,GTGTGTTGTATATACTGTACATACTTTATATATAGT [XGTACX_site1876],8.63
21,AAAAATATATAAAGAAAAAGAATATAATATAAAATA [GTGCAC_negctrl_site208],8.53 ± 0.38
22,ATTTATATATATATAGGTACACATATTTATATATAA [XGTACX_site8487],8.23 ± 0.2

row,Sequence,gcPBM binding intensity (ln)
1,AAAAAAAAAATTCATTGTACATATATATATATATAT [XGTACX_site8346],10.2 ± 0.22
2,TTTATTTTGTAGTGTACACATATATATATATATATA [CACACA_site5843],10.3 ± 0.36
3,CATATACGCAAACACACACACATATATATATATATA [CACACA_site501],10.2 ± 0.4
4,ATTTTTTTTATTTTTTCAATATATATATATATATAT [CACACA_negctrl_site1444],10.2 ± 0.19
5,TATAACATAGGACACACACACATACATACACAAAAA [CACACA_site5062],8.94 ± 0.35
6,TATATATATATATATATATATATTTTTATTATATAT [XGTACX_negctrl_site89],10.2 ± 0.52
7,ATATATATATATGTATGTACATATTTTTTTTAACAC [XGTACX_site8475],9.93 ± 0.4
8,CAACGATACAAAAAAGGTACACATATATATATATAT [XGTACX_site8688],10.2 ± 0.47
9,ATGTAAATACATATATGTACACAAATATATATATAT [XGTACX_site3537],9.8 ± 0.35
10,TTTATTTAAAAAATAAAAAAAAAAAAAAAAAAAAAA [CACACA_negctrl_site1670],7.82 ± 0.38
11,TTTTTTTTTATATTTAGTACATATATATTATTATAT [XGTACX_site3334],8.39 ± 0.31
12,AAACCTTTAGAAAATCGTACAAAACATAACCACCTA [XGTACX_site1098],8.81 ± 0.61
13,AACACACACATATATATATATATATATATATATATA [GTGCAC_negctrl_site573],10 ± 0.47
14,CATTTTAAAGAAAATACACACAAAAATAGATATATA [CACACA_site6773],8.66 ± 0.38
15,TGTATGTTTATTTATCGTACATATATATATATATAT [XGTACX_site7315],10.2 ± 0.18
16,GTGTACAGACACAAAATATATACATATATATATATA [CACACA_negctrl_site1796],9.87 ± 0.54
17,CATATAAATAAATATACATGCATACATACATATATA [TGCATGCA_site713],8.51 ± 0.23
18,ATAAGATGATGGAACTGTAATATATATATATATATA [CACACA_negctrl_site839],10 ± 0.5
19,TTTTATATATTATATACACACATATATATATATATA [CACACA_site2999],10.2 ± 0.32
20,ATATATATATATAATGCACACATTATGAATTATGTA [CACACA_site3384],9.98 ± 0.26
21,ATATATATAATAAGTGGTACAAGTTATTCATTAAAT [XGTACX_site7063],8.64 ± 0.3
22,GATATTACGTGTTTGGTATTTTTTGATGTTAATAGG [CACACA_negctrl_site105],8.8 ± 0.52

# Reference: the supplement of paper PMC11417369
